The source made the active and inactive calls. How the source made its calls: active means hit-call score of the fitted dose curve at least 0.9, where 1 is the maximum; inactive means score below 0.9.
Assay: BSK_SAg_Proliferation: Cell Proliferation Assessment in the BioMAP Diversity Plus: SAg Assay (AID 2283095);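 further: relative cell number as total protein by SRB absorbance in sub-confluent culture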
Details: primary human HUVEC with PBMC
Procedure, shortened: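 HUVEC/PBMC co-culture, 96-well. TCA-fixed (10%), 0.1% SRB stain, A560 at 96 h. Protein content used as viability readout; bidirectional fitting vs DMSO control.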

Structure (SMILES) | AC50 | outcome
O=C(O)Cc1cc(I)c(Oc2ccc(O)c(I)c2)c(I)c1 | 11.8 µM (active) | –
CC/C(=C(/CC)c1ccc(O)cc1)c1ccc(O)cc1 | 11.8 µM (active) | –
Cc1cc(F)ccc1-c1cc(N2CC[C@@H](O)[C@H]2CO)ncc1N(C)C(=O)C(C)(C)c1cc(C(F)(F)F)cc(C(F)(F)F)c1 | 5.7 µM (active) | –
O=C1O[C@H]([C@@H](O)CO)C(O)=C1O | – | inactive
Oc1ccc2ccccc2c1 | – | inactive
O=C(Nc1ccc(Cl)cc1)Nc1ccc(Cl)c(Cl)c1 | 1.79 µM (active) | –
CCCCCCCCOC(=O)c1cc(O)c(O)c(O)c1 | 5.52 µM (active) | –
CN1C(=O)N(c2ccccc2Br)Cc2cnc(Nc3ccc4c(c3)OCC(CO)O4)nc21 (centres undefined) | 1.52 µM (active) | –
O=CCCCC=O | 32.8 µM (active) | –
COc1cc(C(=O)NC2CCN(C)CC2)ccc1Nc1ncc2c(n1)N(C1CCCC1)CC(F)(F)C(=O)N2C | 5.59 µM (active) | –
Clc1cc(Cl)c2c(c1)N=C1CCCCCN1C2 | – | inactive
CC(C)(c1cc(Br)c(O)c(Br)c1)c1cc(Br)c(O)c(Br)c1 | 25.4 µM (active) | –
CCCOC(=O)c1cc(O)c(O)c(O)c1 | 17 µM (active) | –
O=C(OCCCCCCOC(=O)c1ccccc1)c1ccccc1 | – | inactive
Cc1ccc(C(C)C)cc1 | – | inactive
CCCCCCCC[Si](OCC)(OCC)OCC | – | inactive
CCN(Cc1cccnc1)C(=O)c1cccc(Cl)c1[C@]1(C)C(=O)N(Cc2ccc(OC)cc2OC)c2ccc(Cl)cc21 | 7.09 µM (active) | –
O=C(O)c1ccccc1-n1cc(C(=O)O)c(=O)c2cc(Nc3c(F)cc(F)cc3Cl)c(Cl)cc21 | – | inactive
CCCCOC(=O)CC(CC(=O)OCCCC)(OC(C)=O)C(=O)OCCCC | – | inactive

Source: PubChem BioAssay (EPA / NIEHS)
